# Test results taken from PubChem BioAssay (NCI).
# Compounds without any hit were thinned out: in the full panel of roughly 83,000, 20% have a hit.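 Plates (96-well) were seeded with cells, treated with compound at one concentration, and incubated for 48 hours before percent growth was determined.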 Values without a mark were called inactive. The source made the active and inactive calls. Rule for the calls: active = growth percent below 10; inactive = the rest.
# Test system: NCI-H322M lung
# Experiment: NCI-60 one-dose screen, 48 h (100 = growth as untreated, 0 = no growth, -100 = all killed)
# Conditions: 10 µM unless noted
row,Structure (SMILES),growth
1,COc1cc(/C=C/C(=O)c2c(C)n([O-])c3ccc(Cl)cc3[n+]2=O)cc(OC)c1OC,90.5%
2,COc1ccc2ncccc2c1Cc1c(OC)ccc2ncccc12,96.6%
3,C=C1CC[C@@H]2[C@](C)(COC(C)=O)[C@H](OC(C)=O)CC[C@@]2(C)[C@@H]1CC(NCc1ccccc1)C1=CCOC1=O (stereo not given in full),77%
4,CCOC(=O)c1sc(NC(=O)COc2cccc(/C=C3\Cc4ccc(Cl)cc4C3=O)c2)nc1C,130%
5,O=C(Nc1cccc(-n2cc(-c3ccncc3)c(-c3cc(O)cc(Cl)c3)n2)c1)Nc1ccc(Cl)c(Cl)c1,19.5%
6,O=c1ccn(C2CC=C(CO)O2)c(=O)[nH]1 (stereo not given),95.9%
7,COC(=O)[C@H](Cc1cn(C)cn1)NC(=O)[C@@H](NC(=O)Nc1cc(C(F)(F)F)cc(C(F)(F)F)c1)C(C)C,-90.4% [100 µM] (active)
8,O=c1c2ccccc2c2nccn2c2cc(Cl)ccc12,129%
9,[N-]=[N+]=NCc1ncc(-c2ccc(C(F)(F)F)cc2)c(NC2CCCCCC2)n1,89.5% [50 µM]
10,CN(C)CCC(=O)Nc1ccc(-n2cc(-c3cccc(NC(=S)Nc4cccc(-c5cn(-c6ccc(NC(=O)CCN(C)C)cc6)nn5)c4)c3)nn2)cc1,92.4%
11,C/C(=C\CCc1ccoc1)CC/C=C(\C)CCCNc1ccc(F)cc1,85.4%
12,COP(=O)(OC)C(c1ccccc1)(c1ccccc1)c1ccccc1,95.4%
13,COc1cc(/C=C2\CN(S(=O)(=O)c3ccc(C)cc3)C/C(=C\c3cc(CN4CCOCC4)c(O)c(OC)c3)C2=O)cc(CN2CCOCC2)c1O,-15.6% (active)
14,CCCCCc1c(C)[nH]c(/C=C2\N=C(c3ccc[nH]3)C=C2Oc2ccccc2)c1C,-49.8% [100 µM] (active)
15,CCCCCCCSc1ncnc2[nH]ncc12,93.9%
16,COc1cccc(/C=N\NC(=O)c2ccncc2)c1O,19%
17,Cc1cc(=O)oc2cc(OCCn3c(C)nn(-c4ccc(Cl)cc4)c3=O)ccc12,58.7%
18,CC1CC=CCC1C1OCC(C)(C)CO1 (stereo not given),105%
19,O=C1CSC(c2ccccc2Cl)N1c1nnc(Cn2nnc3ccccc32)o1 (stereo not given),80.9%
20,O=C1Nc2ccc(C(=O)O)c(O)c2C1=O,105%

row,Structure (SMILES),growth
1,ICCC(c1ccccc1)(c1ccccc1)c1ccccc1,86.4%
2,O=C(Oc1cccc2ccccc12)c1ccccc1C(=O)c1ccccc1,101%
3,COc1ccc(C(=O)/C=C/c2ccc(C)cc2)cc1OC,74.6%
4,O=C(Nc1nc2c(C(F)(F)F)cccc2s1)c1cc(Cl)ccc1O,4.87% (active)
5,CCOC(=O)C1C(=O)NC(C(=O)OCC)(C(=O)OCC)C1CC (stereo not given),119%
6,O=C(CNC(=O)c1cccc2ccccc12)Nc1ccccc1Oc1cccc(O)c1,45.1% [5 µM]
7,CC(=O)Nc1c(Cl)cc2c(c1Cl)Cc1cc([N+](=O)[O-])ccc1-2,94.9%
8,COc1cc2c(cc1OC)C(CC1(O)CCCCC1)N(S(=O)(=O)c1ccc(C)cc1)CC2 (stereo not given),57.8% [100 µM]
9,NC(=O)NC1(C(=O)O)CCCC1,115%
10,COc1ccc(N2CCN(CC(=O)N3CCN(c4nnc(-c5ccc(Cl)cc5)c(-c5ccc(Cl)cc5)n4)CC3)CC2)cc1,69.3%
11,Oc1ccc(/C=N/Nc2nc3ccccc3s2)c(O)c1,11.9%
12,Nc1ccccc1-c1ccn[nH]1,93.8%
13,Nc1ccc2c(c1)Cc1cc(Cl)c(Cl)cc1-2,60.5%
14,O=C1C=CC(=O)N1c1ccccc1N1C(=O)C=CC1=O,122%
15,Clc1ccc2c(c1)C(Br)c1cc(Cl)cc(Cl)c1-2 (stereo not given),81.4%
16,NS(=O)(=O)c1ccc(-n2ncc3c(NC4CCCCC4)ncnc32)cc1,107%
17,COc1cccc(CCN2C(=O)CCC3=C2CCC3=O)c1,101%
18,O=C(C(=O)c1cc(Br)ccc1O)c1cc(Br)ccc1O,67.6%
19,O=CN1N=C(c2ccc(Cl)cc2)CC1c1cccc(Nc2ccnc3cc(Cl)ccc23)c1 (stereo not given),42.4%
20,CCN(CC)CCNCC(=O)Oc1ccc(/C=C/C(=O)CC(=O)/C=C/c2ccc(OC(=O)CNCCN(CC)CC)c(OC)c2)cc1OC,55.4%
